IL-1B inflam inh: blocks inflammasome-driven IL-1 beta release | THP-1 LPS/ATP IL-1B secretion, AlphaLISA, 16 h; hits give low values | activity change, % at 57.5 µM | 360,000 compounds, 4.7% hits | AID 743279; in the data active = activity change below about -50%; inconclusive = mostly about -30% to -49%
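THP-1 cells pretreated 1 hr with compounds (up to 57.5 uM final), then stimulated with LPS (250 ng/mL final) plus ATP (1.25 mM final); secreted IL-1B measured by AlphaLISA after 16 hr, decreased signal indicating inhibition.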
HT1080NT lethal: kills 2HG-producing HT-1080-NT fibrosarcoma cells; HT-1080-NT fibrosarcoma viability, CellTiter-Glo ATP luminescence, 48 h; AID 686970; 360,000 compounds, 1.6% hits; Potency, µM (highest dose often 46.1 µM), inactives show top-dose activity, negative = less viability, hits mostly cytotoxic;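 note: NT is the 2HG producing partner of a matched IDH1 knockdown line; potency is the fitted concentration of half-maximal effect; 0% = DMSO-treated cells and -100% = media-only wells without cells; nearly all actives have a fitted effect of over 55% in size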
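HT-1080-NT fibrosarcoma cells (2HG-overproducing), 750 cells/well in RPMI with 5% FBS, dosed after 2 h and incubated 48 h at 37C. CellTiter-Glo luminescence normalized to DMSO and no-cell wells; concentration-response curves fitted and classed.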
HT1080 IDH1KD tx: HT-1080 IDH1 knockdown cell toxicity (counter line); AID 686971; 360,000 compounds, 2% hits; Potency, µM (doses to about 46.1 µM), inactives show at the top dose activity, negative = toxicity, most hits filed as cytotoxic; HT-1080 IDH1 knockdown viability, ATP luminescence, 48 h;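 note: potency is the fitted concentration of half-maximal effect; 0% = DMSO wells and -100% = cell-free medium wells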
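After a 2 h attachment period, IDH1KD HT-1080 cells took pin-transferred compound for 48 h at 37 °C; ATP-based luminescence after 10 min room-temperature reagent incubation reported viability.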
DT40 TDP1 no CPT: qHTS for Inhibitors of human tyrosyl-DNA phosphodiesterase 1 (TDP1): qHTS in cells in absence of CPT; DT40 Tdp1-/- hTDP1 cells, no CPT, ATP luminescence, 48 h; Potency, µM (titrated, usually from 46.2 µM), for inactives: at the top dose activity change, negative = growth inhibition, most hits filed as inhibitors; 420,000 compounds, 15% hits; AID 686978, 2013; note: potency is the fitted concentration of half-maximal effect; nearly all actives have a fitted effect of over 55% in size
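Luminescent ATP content (CellTiter-Glo) served as the growth readout. Knockout chicken DT40 cells expressing human TDP1 were exposed to compounds without camptothecin for a minimum 48 hr at 37 °C.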
DT40 TDP1 CPT: growth inhibition of DT40 Tdp1-/-;hTDP1 cells with camptothecin (screen for TDP1 inhibitors). chicken DT40 Tdp1-/-;hTDP1 cells + 20 nM CPT, ATP luminescence, 48 h. Potency, µM (top dose mostly 46.2 µM), without a hit: at the top dose activity change, negative = growth inhibition, most hits filed as inhibitors. 420,000 compounds, 12% hits. AID 686979; note: potency is the fitted concentration of half-maximal effect; nearly all actives have a fitted effect of over 55% in size
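Chicken DT40 Tdp1-/- cells complemented with human TDP1, 400 cells/well, exposed to compounds plus 20 nM camptothecin for at least 48 h at 37 C; viability read as ATP content by CellTiter-Glo luminescence.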
* marks the source's active call; other numbers are inactive results; i = inactive; ? = inconclusive; / = not tested or not shown. The list is not random: actives were taken first. Their share in the collection is about 19%. Unless noted, calls come from the whole dose curve; as a rule, active = well fitted curve in the direction sought with a large enough effect; inconclusive = small, poorly fitted or top-dose-only effect, or another doubt; inactive = no such curve, though single readings can be large; an effect the other way counts as inactive or inconclusive. Unless noted, % is set by controls: 0 for no effect and ±100 for the full control effect.

SMILES	IL-1B inflam inh	HT1080NT lethal	HT1080 IDH1KD tx	DT40 TDP1 no CPT	DT40 TDP1 CPT
CC1=C(C#N)CCC(=O)N1Cc1ccc(C)cc1	23	5%	3%	?	21%
NC(N)=Nc1nc(-c2ccccc2)c2ccccc2n1	/	-29%	18µM*	15µM*	26µM*
NC(=O)C(c1ccc(Cl)cc1)c1ccc(Sc2ccc(Cl)cc2)nn1 (stereo not drawn)	?	?	-25%	16µM*	?
CC(=O)N(C)N1c2ccccc2CCc2ccccc21	27	-9%	2%	15µM*	?
COc1ccc(N2CC(NS(=O)(=O)c3ccc4ccccc4c3)CC2=O)cc1OC (stereo not drawn)	13	-1%	-11%	?	?
O=[N+]([O-])c1c(NCCCO)cc(N2CCN(Cc3ccc4c(c3)OCO4)CC2)c2nonc12	-10	-22%	-22%	5.8µM*	6.5µM*
CCC(C)C(=O)Nc1ccc(OC)cc1OC (stereo not drawn)	-13	0%	4%	2%	4%
CCCN1C(C)C(C(=O)OCC)=CN(Cc2ccc(Br)cc2)S1(=O)=O (stereo not drawn)	-7	-2%	2%	?	?
Cc1cc(C)cc(NS(=O)(=O)c2ccc(N3CCCCS3(=O)=O)cc2)c1	/	/	/	15µM*	12µM*
CCn1c(CNc2ccc(C)cc2C)nnc1SCC(=O)N1CCCc2ccccc21	-23	-2%	3%	?	10µM*
COc1ccc(C(CNC(=O)c2ccccc2C)N2CCCC2)cc1 (stereo not drawn)	-3	-2%	-10%	-2%	-20%
COc1ccc2nc(Nc3ccccc3OC)sc2c1	-8	?	?	21µM*	?
COc1ccc(CNc2ncc(-c3ccccc3)n2C)cc1	-9	-7%	-3%	?	-26%
Cc1cccc(C(=O)N[C@H](C(=O)Nc2nc3ccccc3[nH]2)C(C)C)c1	91	5.8µM*	5.8µM*	3.7µM*	3.3µM*
S=C(Nc1ccc(CN2CCCCC2)cc1)Nc1cccc(Cl)c1Cl	-12	-2%	-18%	18µM*	?
CC1(C)CC(=O)C=C(c2cccnc2)C1	27	5%	8%	-12%	-15%
CC1(O)CC(c2ccc(Cl)cc2)=NN1C(=O)c1ccc([N+](=O)[O-])cc1 (stereo not drawn)	-88*	10µM*	16µM*	18µM*	21µM*
COc1cccc(CNC(=O)c2c(OC)cc(=O)n3c2CCN(C(=O)c2cc(F)cc(F)c2)CC3)c1	/	/	/	-14%	-7%
O=C(c1ccccc1)c1ccc(Cn2cc(-c3ccccc3)nn2)cc1	55	-9%	-15%	7.3µM*	7.3µM*
CC(C)(C)OC(=O)N1CCC(c2c(C(=O)NC3CCN(Cc4ccccc4)CC3)cnn2-c2cccc(F)c2)CC1	/	/	/	9.2µM*	12µM*
COc1ccc(C(CNC(=S)NCc2ccccc2)N2CCCC2)cc1 (stereo not drawn)	-72*	-1%	-13%	-29%	1%
COc1ccc(NC(=O)CSc2cn(CCNC(=O)c3ccc(OC)cc3)c3ccccc23)cc1	/	/	/	26µM*	?
O=C(c1cc[n+]([O-])cc1)N1CCc2c([nH]c3ccccc23)C1c1ccccc1Cl (stereo not drawn)	4	-21%	?	-20%	-1%
CC(=O)N(O)c1ccc(C=Cc2ccccc2)cc1	0	?	?	0.41µM*	2.1µM*
CN(Cc1ccccc1)C(c1ccnc2ccccc12)c1nnnn1-c1ccc2c(c1)OCCO2 (stereo not drawn)	-16	?	?	?	?
SMILES	IL-1B inflam inh	HT1080NT lethal	HT1080 IDH1KD tx	DT40 TDP1 no CPT	DT40 TDP1 CPT
COC(=O)C1CCN(c2nc3ccccc3nc2C(C#N)C(=O)NCCc2ccccc2)CC1 (stereo not drawn)	18	-10%	-4%	?	?
Cc1ccc(/C=C2/NC(=O)N(c3ccccc3)C2=O)o1	0	-4%	6%	16µM*	10µM*
Cc1ccc(S(=O)(=O)N2CCC(=O)N(CCOCc3ccccc3)CC2)cc1	-6	4%	4%	?	?
CC(C)(C)n1nnnc1C(c1cccnc1)N(Cc1ccccc1)Cc1ccco1 (stereo not drawn)	-20	11%	5%	?	?
CCOC(=O)N1CCN(S(=O)(=O)c2ccc(C(=O)N(CCN(CC)CC)c3nc4ccc(C)cc4s3)cc2)CC1	i	-5%	-11%	?	?
Cc1nn(-c2ccccc2)c2c1N(CCCC(=O)NCc1ccc(Cl)cc1)C(=O)CS2	/	/	/	23µM*	26µM*
CCC(C)[C@@H](C(=O)Nc1ccc(OC)c(OC)c1)N1Cc2ccccc2C1=O (stereo partly drawn)	3	-11%	0%	?	-15%
COc1ccc(Oc2ccc(N/C=C3\CCCC3=O)cc2)cc1	-12	-4%	-6%	26µM*	?
Cc1cccc(C)c1OCCSc1nc2ccccc2n1CC(=O)O	21	7%	3%	-15%	-21%
CN(C(=O)CCn1c(=S)oc2ccccc21)c1ccc(F)cc1	6	-4%	4%	?	2%
CN(C(=O)c1ccc2c(Cl)c3c(nc2c1)CCC3)c1ccccc1F	/	/	/	29µM*	-17%
CCOC(=O)C(=CNc1cc(C)nn1-c1ccccc1)C(=O)OCC	10	-15%	-25%	16µM*	21µM*
O=C(Nc1nc2ccccc2s1)c1cc(-c2ccccc2)nn1-c1ccccc1	-14	-29%	?	10µM*	?
CCN(CC)c1ccc2c(-c3ccc(S(=O)(=O)O)cc3S(=O)(=O)[O-])c3ccc(=[N+](CC)CC)cc-3oc2c1	28	?	?	7.3µM*	?
O=C(Nc1ncccc1O)c1cccc(S(=O)(=O)N2CCN(c3ccc(F)cc3)CC2)c1	4	1%	-3%	?	?
Cc1ccc(C2(C)NC(=O)N(CC(=O)N3CCN(S(=O)(=O)c4cccs4)CC3)C2=O)cc1 (stereo not drawn)	14	1%	8%	-26%	-16%
COc1cccc(C2=NN(C(=O)CCCC(=O)O)C(c3cccs3)C2)c1 (stereo not drawn)	27	?	23%	2%	2%
CN(C)S(=O)(=O)c1ccc2c(c1)nnn2CCNC(=O)Nc1ccc(Br)cc1	/	/	/	-12%	0%

Bioassay records from PubChem BioAssay.
